Only some compounds are listed: those with a hit (about 21% of all), similar ones and a draw of the others.
Cycloheximide cs = Cycloheximide Counterscreen for Small Molecule Inhibitors of Shiga Toxin | cell reporter, cycloheximide protein synthesis inhibition counterscreen | max response, % | 300,000 tested, 12% active | AID 2314, 2010; in the data active = max response mostly above about 13%, no sharp cut-off; inactive = mostly below about 14%; note: read at 38.3 µM for the half of the compounds with a filed dose; 0% is about no effect
Pf growth 48h = Primary qHTS for delayed death inhibitors of the malarial parasite plastid, 48 hour incubation | P. falciparum luciferase growth in erythrocytes, 48 h | Potency, µM (highest dose often 28.7 µM), for inactives: top-dose activity change, negative = inhibition, usual class: inhibitors | 310,000 tested, 5.9% active | AID 504832, 2011; note: potency is the fitted concentration of half-maximal effect; % is set by controls: 0 for no effect and ±100 for the full control effect
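Erythrocytes infected with P. falciparum carrying an integrated firefly luciferase reporter (2% hematocrit, 0.1% parasitemia final) were exposed to compounds in RPMI 1640 with 0.5% Albumax at 37 C, 5% CO2. Growth inhibition was scored as reduced luminescence.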
Pf growth 96h = Primary qHTS for delayed death inhibitors of the malarial parasite plastid, 96 hour incubation; 320,000 tested, 6.9% active; Potency, µM (titrated, usually from 28.7 µM), inactives show at the top dose activity change, negative = inhibition, actives largely listed as inhibitors; P. falciparum luciferase reporter growth, 96 h; note: potency is the fitted concentration of half-maximal effect; % is set by controls: 0 for no effect and ±100 for the full control effect
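Compounds incubated with erythrocytes infected by luciferase-expressing P. falciparum (2% hematocrit, 0.05% parasitemia final) for 96 hours, 37 C in 5% CO2. Growth inhibition scored as decreased luciferase luminescence.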
HCV inhibitor = qHTS Assay for Inhibitors of Hepatitis C Virus (HCV) | Huh7.5.1 HCVcc-Cre infection, luciferase reporter, 44 h | Potency, µM (titrated, usually from 41.8 µM), inactives show at the top dose activity change, negative = inhibition, usual class: inhibitors | 340,000 tested, 3.4% active | AID 651820, 2012; note: potency is the fitted concentration of half-maximal effect; % is set by controls: 0 for no effect and ±100 for the full control effect
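A cell-based infection assay in which seeded cells (1,000 per well) receive test compound after 4 h, are inoculated with HCVcc-Cre at approximately 0.5 moi, and are incubated 44 h before luminescence detection.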
Shiga inhibitor = A qHTS for Small Molecule Inhibitors of Shiga Toxin; inhibition, % at 38.7 µM; AID 2315, 2010; Vero cells, Shiga toxin protein synthesis inhibition reporter; 290,000 tested, 9.2% active; in the data active = inhibition mostly above about 28%, no sharp cut-off; inactive = mostly below about 43%; note: 0% is about no effect
HCMV antiviral = qHTS Assay for inhibitors of the human cytomegalovirus (HCMV); HFF cells, HCMV-luciferase reporter, 72 h; stronger effect = lower value; activity change, negative = inhibition, % at 57.5 µM; 410,000 tested, 4.5% active; in the data active = activity change below about -60%; inconclusive = no clear call, values can overlap the other calls; inactive = above about -39%; note: % is set by controls: 0 for no effect and ±100 for the full control effect
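Luciferase read-out from HCMV-luciferase-infected HFFs (MOI 1 PFU/cell) 72 h post infection at 37C; compounds added after 16 h cell attachment; activity normalized between buffer-only basal and Salinomycin (10uM) inhibitor controls.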
* = called active by the depositor. Unless noted, calls come from the whole dose curve; as a rule, active = well fitted inhibition curve with a large enough effect; inconclusive = small, poorly fitted or top-dose-only effect, or another doubt; inactive = no such curve, though single readings can be large or run the other way.

What do the screens show for `CCOc1ccc(-n2nc(C(=O)NCCOC)c3ccccc3c2=O)cc1`?
Cycloheximide cs: -2; Pf growth 48h: -19%; Pf growth 96h: inconclusive; HCV inhibitor: 8%; Shiga inhibitor: -10; HCMV antiviral: -29

What do the screens show for `O=C(Nc1ccc(Nc2ccccc2)cc1)c1ccc(Br)o1`?
Cycloheximide cs: 27*; Pf growth 48h: 6%; Pf growth 96h: 128%; HCV inhibitor: inconclusive; Shiga inhibitor: 61*; HCMV antiviral: -40

What do the screens show for `Cc1c(Br)c(O)c(Br)c2sc(=O)oc12`?
Cycloheximide cs: -3; Pf growth 48h: inconclusive; Pf growth 96h: inconclusive; HCV inhibitor: 8%; Shiga inhibitor: -5; HCMV antiviral: 0

Results for COc1ccccc1C/C(N)=N/OC(=O)c1cccc([N+](=O)[O-])c1C ?
Cycloheximide cs: 15*; Pf growth 48h: 9.3µM*; Pf growth 96h: 33%; HCV inhibitor: 10µM*; Shiga inhibitor: 21; HCMV antiviral: 30

How did CCN1CCCC1CNC(=O)c1ccc(Sc2ccccc2Cl)c([N+](=O)[O-])c1 (stereo not drawn) do in these assays?
Cycloheximide cs: -3; Pf growth 48h: inconclusive; Pf growth 96h: 2%; HCV inhibitor: 5.6µM*; Shiga inhibitor: -19; HCMV antiviral: inconclusive

What do the screens show for `Cn1c(=O)c2c(-c3ccccc3)n(-c3ccccc3F)cc2n(C)c1=O`?
HCMV antiviral: 5

Results for O=C(CCCC(=O)c1ccccc1)Nc1ccc(O)cc1 ?
Cycloheximide cs: -4; Pf growth 48h: -15%; Pf growth 96h: 10µM*; HCV inhibitor: -11%; Shiga inhibitor: -14; HCMV antiviral: -9

Results for CCC(=S)/C=C1\Sc2ccccc2N1CCCS(=O)(=O)O ?
Cycloheximide cs: -1; Pf growth 48h: 0%; Pf growth 96h: inconclusive; HCV inhibitor: 22%; Shiga inhibitor: -12; HCMV antiviral: 61

Results for COc1cc(SC#N)ccc1N=Cc1c(C)[nH]n(-c2cccc3ccccc23)c1=O ?
Cycloheximide cs: 5; Pf growth 48h: 9.3µM*; Pf growth 96h: 0.74µM*; HCV inhibitor: 12%; Shiga inhibitor: -19

How did CC[C@@H]1Cc2[nH][nH]c(=O)c2[C@@H](c2ccc(Cl)cc2)O1 do in these assays?
HCMV antiviral: -4

What do the screens show for `Cc1ccc(C(=O)c2oc3ccccc3c2NC(=O)COc2ccccc2C)cc1`?
HCMV antiviral: 11

What do the screens show for `CCC(=O)N1CCN(c2nc3c(C)cccc3s2)CC1`?
HCMV antiviral: -2

Results for O=C(Nc1nccs1)c1ccc(-c2ccc(Cl)cc2Cl)o1 ?
Cycloheximide cs: 26*; Pf growth 48h: -27%; Pf growth 96h: -12%; HCV inhibitor: -4%; Shiga inhibitor: 50*; HCMV antiviral: -2

What do the screens show for `CCCC1(C(=O)O)NC(c2ccc(OC)cc2O)C2C(=O)N(c3ccc(OC)cc3)C(=O)C21` (stereo not drawn)?
Cycloheximide cs: -6; Pf growth 96h: 15µM*; HCV inhibitor: 1%; Shiga inhibitor: 11; HCMV antiviral: 5

Results for Cc1ccc(CCNC(=O)c2ccc(Cn3c(=O)c4cccn4c4cccnc43)cc2)cc1 ?
HCMV antiviral: -60*

Results for Cc1cc(C)nc(SCCn2c(N3CCC(C)CC3)nc3c2c(=O)n(C)c(=O)n3C)n1 ?
Cycloheximide cs: -4; Pf growth 48h: 42%; Pf growth 96h: 2.3µM*; Shiga inhibitor: 25

What do the screens show for `CCC1(c2ccccc2)NC(=O)N(CC(=O)Nc2ccc3c(C)cc(=O)oc3c2)C1=O` (stereo not drawn)?
Pf growth 48h: inconclusive; Pf growth 96h: -2%; HCV inhibitor: inconclusive; HCMV antiviral: -23

How did O=C(COc1ccc2ccc(=O)oc2c1)Nc1nccs1 do in these assays?
Cycloheximide cs: 64*; Pf growth 48h: 161%; Pf growth 96h: 197%; HCV inhibitor: 1%; Shiga inhibitor: 68*; HCMV antiviral: 0

What do the screens show for `CN(CC(=O)Nc1ccccc1Cl)C(=O)c1cccc(S(=O)(=O)N2CCN(c3ccccc3)CC2)c1`?
HCV inhibitor: inconclusive; HCMV antiviral: -77*

How did Oc1cc(-c2ccncc2)cc2cccnc12 do in these assays?
Pf growth 48h: inconclusive; Pf growth 96h: 5.2µM*; HCMV antiviral: -97*

What do the screens show for `CCCCC[C@H](O)/C=C/[C@@H]1[C@H]2C/C(=C/CCCC(=O)O)O[C@H]2C[C@H]1O`?
Pf growth 48h: -4%; Pf growth 96h: 27%

What do the screens show for `Cc1ccc(NC(=O)Cn2cc(S(=O)(=O)NC(C)C)c(S(=O)(=O)NC(C)C)c2)cc1Cl`?
HCMV antiviral: -3

What do the screens show for `Cc1ccc(NC(=S)Nc2ccc(OC(F)F)c(Cl)c2)cc1F`?
Cycloheximide cs: 5; Pf growth 48h: inconclusive; Pf growth 96h: inconclusive; HCV inhibitor: 13µM*; Shiga inhibitor: 33; HCMV antiviral: inconclusive

What do the screens show for `Cn1cncc1C#Cc1c(C=O)n(C)c2ccccc12`?
Pf growth 48h: 12µM*; Pf growth 96h: inconclusive; HCV inhibitor: inconclusive; HCMV antiviral: -3

Results for Cc1ccc(NC(=O)COC(=O)CNC(=O)c2cccs2)cc1S(=O)(=O)N1CCOCC1 ?
HCV inhibitor: 16%; HCMV antiviral: -36

What do the screens show for `CC(=O)Nc1ccc2c(c1)ncn2-c1ccccc1`?
Cycloheximide cs: 49*; Pf growth 48h: 76%; Pf growth 96h: 12%; HCV inhibitor: 10%; Shiga inhibitor: 56*; HCMV antiviral: 17

Results for COc1cc2c(cc1NC(=O)COC(=O)[C@@H](NC(=O)c1ccccc1F)C(C)C)oc1ccccc12 ?
Cycloheximide cs: 8; Pf growth 48h: inconclusive; Pf growth 96h: inconclusive; HCV inhibitor: inconclusive; Shiga inhibitor: -2; HCMV antiviral: -9

What do the screens show for `C/C(=N\NC(=O)C(N)=O)c1ccc(NC(=O)c2cccs2)cc1`?
Cycloheximide cs: 33*; Pf growth 48h: 63%; Pf growth 96h: 152%; HCV inhibitor: -10%; Shiga inhibitor: 69*; HCMV antiviral: 22

How did O=C(NC1CCCCCC1)C1c2ccccc2C(=O)N1Cc1cccs1 (stereo not drawn) do in these assays?
Cycloheximide cs: -1; Pf growth 48h: -35%; Pf growth 96h: 29%; HCV inhibitor: 1%; Shiga inhibitor: -11; HCMV antiviral: 9

How did CCOC(=O)C1=C(C)N(CC(C)C)C(=O)/C1=C\c1ccc(OCC(=O)Nc2ccccc2)cc1 do in these assays?
Cycloheximide cs: 12; Pf growth 48h: inconclusive; Pf growth 96h: -34%; HCV inhibitor: -23%; Shiga inhibitor: -1; HCMV antiviral: -9
